Inconclusive results are not listed. A number with no mark means an inactive call. Active and inactive are the calls of the source. Unless noted, the call rests on the fitted dose curve; in most records, active means well fitted curve in the direction sought with a large enough effect in the repeat runs; inconclusive means weak or mixed curves; inactive means no such curve, though single readings can be large; an effect the other way counts as inactive or inconclusive.

Assay [1] is described as follows: qHTS assay to identify small molecule antagonists of the retinoid-related orphan receptor gamma (ROR-gamma) signaling pathway - cell viability counter screen (AID 1159520). Further: nearly all actives have a fitted effect of over 50% in size. Further: potency means the concentration at half of the fitted maximal effect. The method in brief:
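Tet-on ROR gamma CHO cells were given compounds for 2 hr, then doxycycline hyclate at 1 uM final, and incubated 16 hr at 37 C. Viability was measured as ATP content by CellTiter-Glo luminescence.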

Assay [2] can be described thus: qHTS assay to identify small molecule agonists of the AP-1 signaling pathway - cell viability counter screen (AID 1159525; calls by dose curve; further: nearly all actives have a fitted effect of over 55% in size; further: potency means the concentration at half of the fitted maximal effect). The method, boiled down:
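Same-well cytotoxicity counter screen of the Tox21 10K library in ME-180 cells. The readout is ATP-dependent luminescence after 5 h compound treatment. Data are normalised to DMSO and tetra n-octyl ammonium bromide controls.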

The nature of assay [3]: qHTS assay to identify small molecule agonists of the AP-1 signaling pathway (AID 1159526; calls by dose curve; further: potency means the concentration at half of the fitted maximal effect).
The target in assay [4] is Retinoic acid receptor RXR-alpha (Homo sapiens) (UniProt P19793). Put plainly: qHTS assay to identify small molecule agonists of the RXR signaling pathway (AID 1159527; calls by dose curve; further: on the % scale 0 is the no-effect control and ±100 the full control effect; nearly all actives have a fitted effect of over 35% in size). The method, boiled down: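 Agonist mode; 9-cis retinoic acid positive control. HEK 293T UAS-bla reporter cells, 2% charcoal-stripped FBS, 16 hr compound exposure at 37 C/5% CO2. LiveBLAzer B/G FRET substrate 2 hr RT; ex 405, em 460/530 nm.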
Chain of Retinoic acid receptor RXR-alpha (Homo sapiens) (P19793 whole entry, looked up): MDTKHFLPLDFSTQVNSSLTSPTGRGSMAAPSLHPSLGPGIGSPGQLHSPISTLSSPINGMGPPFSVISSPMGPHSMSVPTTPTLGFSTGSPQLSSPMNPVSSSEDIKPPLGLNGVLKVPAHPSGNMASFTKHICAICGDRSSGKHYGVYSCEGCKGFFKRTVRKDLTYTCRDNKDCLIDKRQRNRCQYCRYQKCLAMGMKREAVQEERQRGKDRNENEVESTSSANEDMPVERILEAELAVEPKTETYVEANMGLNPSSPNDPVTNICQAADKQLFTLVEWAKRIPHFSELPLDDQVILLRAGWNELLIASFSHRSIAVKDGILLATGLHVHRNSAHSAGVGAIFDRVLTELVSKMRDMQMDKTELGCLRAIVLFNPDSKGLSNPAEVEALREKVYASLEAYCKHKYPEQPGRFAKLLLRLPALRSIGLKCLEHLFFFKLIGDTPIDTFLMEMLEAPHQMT

A short description of assay [5]: qHTS assay to identify small molecule antagonists of the retinoid acid receptor (RAR) signaling pathway - cell viability counter screen (AID 1159551). Further: nearly all actives have a fitted effect of over 35% in size. Further: potency means the concentration at half of the fitted maximal effect. The method in brief:
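C3RL4 RARE-luciferase line; cpds + retinol 1 uM final, 6 h, 37 C/5% CO2; CellTiter-Glo ATP luminescence, 30 min RT.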

A short description of assay [6]: qHTS assay to identify small molecule antagonists of the retinoic acid receptor (RAR) signaling pathway (AID 1159552; further: nearly all actives have a fitted effect of over 50% in size; further: potency means the concentration at half of the fitted maximal effect). The method in brief:
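Luminescence from a RARE luciferase reporter in C3RL4 cells served as read-out. Cells received compounds together with 1 uM final retinol and incubated 6 hr at 37 C before detection reagent was added for 30 min at room temperature.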

A short description of assay [7]: qHTS assay to identify small molecule agonists of the RXR signaling pathway - cell viability counter screen (AID 1159529). Further: nearly all actives have a fitted effect of over 50% in size. Further: potency means the concentration at half of the fitted maximal effect. The method in brief:
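Luminescence from CellTiter-Glo (30 min, RT) measured viability in the same wells as the beta-lactamase reporter readout. Cells: GeneBLAzer RXR-alpha HEK 293T, 2% charcoal-stripped FBS. Compound exposure 16 hr, 37 C.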

The target in assay [8] is Bile acid receptor (Homo sapiens) (UniProt Q96RI1). Put plainly: qHTS assay to identify small molecule antagonists of the farnesoid-X-receptor (FXR) signaling pathway (AID 743217; active means well fitted inhibition curve with a large enough effect in the signal ratio in the repeat runs, not every such curve was filed as active; the % refers to the signal ratio; further: on the % scale 0 is the no-effect control and ±100 the full control effect). The method in brief: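 Read-out: beta-lactamase FRET fluorescence (LiveBLAzer B/G substrate, 2 h, room temperature) in GeneBLAzer FXR-UAS-bla HEK 293T cells. Compounds were co-dosed with 50 uM chenodeoxycholic acid (final) and incubated 16 h at 37 °C.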
Chain of Bile acid receptor (Homo sapiens) (Q96RI1 whole entry, looked up): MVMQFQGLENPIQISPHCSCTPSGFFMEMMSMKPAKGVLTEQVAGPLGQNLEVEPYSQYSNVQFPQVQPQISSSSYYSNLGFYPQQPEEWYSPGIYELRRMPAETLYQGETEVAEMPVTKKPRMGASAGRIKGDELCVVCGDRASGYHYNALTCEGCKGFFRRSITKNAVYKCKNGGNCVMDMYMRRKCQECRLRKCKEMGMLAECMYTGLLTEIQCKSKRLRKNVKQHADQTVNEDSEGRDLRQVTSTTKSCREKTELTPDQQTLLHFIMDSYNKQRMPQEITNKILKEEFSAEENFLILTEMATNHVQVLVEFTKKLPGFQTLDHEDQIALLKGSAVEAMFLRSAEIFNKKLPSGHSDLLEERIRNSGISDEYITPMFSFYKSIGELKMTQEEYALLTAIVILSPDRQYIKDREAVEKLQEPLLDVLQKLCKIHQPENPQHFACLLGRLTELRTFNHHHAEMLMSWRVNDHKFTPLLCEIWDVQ

The nature of assay [9]: qHTS assay to identify small molecule agonists of the farnesoid-X-receptor (FXR) signaling pathway - cell viability counter screen (AID 743218). Further: nearly all actives have a fitted effect of over 45% in size. Further: potency means the concentration at half of the fitted maximal effect. The method, boiled down:
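Luminescence from CellTiter-Glo, read after 30 min at RT, reports viability of GeneBLAzer FXR-UAS-bla HEK 293T cells treated 16 h with compounds in the wells used for the beta-lactamase reporter.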

The nature of assay [10]: qHTS assay to identify small molecule antagonists of the farnesoid-X-receptor (FXR) signaling pathway - cell viability counter screen (AID 743221; active means well fitted cell-killing curve with a large enough effect in the repeat runs, not every such curve was filed as active; further: nearly all actives have a fitted effect of over 50% in size; further: potency means the concentration at half of the fitted maximal effect). The method, boiled down:
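HEK 293T FXR-bla cells, 5 h pre-incubation; compound + CDCA 50 uM final, 16 h, 37 C; beta-lactamase FRET read first, then CellTiter-Glo luminescence, 30 min RT.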

Assay [11] in a line: qHTS assay to identify small molecule antagonists of the vitamin D receptor (VDR) signaling pathway - cell viability counter screen (AID 743225). Further: nearly all actives have a fitted effect of over 50% in size. Further: potency means the concentration at half of the fitted maximal effect. The method, boiled down:
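Viability counter screen run in the same wells as the beta-lactamase reporter assay: HEK 293T VDR-UAS-bla cells, 16 h compound exposure at 37C with 3 nM (final) 1-alpha,25-dihydroxyvitamin D3. CellTiter-Glo luminescence, 30 min, room temperature.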

Assay [12] is described as follows: qHTS assay to identify small molecule agonists of the peroxisome proliferator-activated receptor delta (PPARd) signaling pathway - cell viability counter screen (AID 743211). Further: potency means the concentration at half of the fitted maximal effect; nearly all actives have a fitted effect of over 55% in size. The method, boiled down: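 Read-out: CellTiter-Glo luminescence, 30 min RT, measured in the same wells as the beta-lactamase reporter. Cells: GeneBLAzer PPAR delta UAS-bla HEK293H, 3000 cells/well, compound exposure 17 h at 37C.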

Assay [13] has as its target Peroxisome proliferator-activated receptor delta (Homo sapiens) (UniProt Q03181). Put plainly: qHTS assay to identify small molecule agonists of the peroxisome proliferator-activated receptor delta (PPARd) signaling pathway (AID 743212; calls by dose curve; further: on the % scale 0 is the no-effect control and ±100 the full control effect). The method in brief: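 Tox21 library screened in GeneBLAzer PPARd UAS-bla HEK293H cells. After compound treatment at 37 C, a FRET-based beta-lactamase substrate was applied for 2 h and fluorescence recorded.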

A short description of assay [14]: qHTS assay to identify small molecule antagonists of the peroxisome proliferator-activated receptor delta (PPARd) signaling pathway - cell viability counter screen (AID 743213). The method in brief:
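PPARd-bla HEK293H cells were treated with compounds plus agonist L165041 (300 nM final) for 17 h at 37 C. Viability was then read in the same wells by CellTiter-Glo luminescence after 30 min at room temperature.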

Assay [15] concerns the target Vitamin D3 receptor (Homo sapiens) (UniProt P11473). Put plainly: qHTS assay to identify small molecule agonists of the vitamin D receptor (VDR) signaling pathway (AID 743222; calls by dose curve; further: on the % scale 0 is the no-effect control and ±100 the full control effect). The method, boiled down:
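Beta-lactamase reporter readout (LiveBLAzer B/G FRET, 2 h RT) in VDR-bla cells after 16 h compound treatment at 37C, 5% CO2; cells pre-incubated 4 h before pin transfer of DMSO solutions.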

Assay [16] can be described thus: qHTS assay to identify small molecule agonists of the vitamin D receptor (VDR) signaling pathway - cell viability counter screen (AID 743224). The method, boiled down: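 Cytotoxicity counter screen: VDR-bla cells, 16 h compound exposure at 37C, 5% CO2; CellTiter-Glo luminescence, 30 min RT, same wells as bla read.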
For assay [17], the target named is Vitamin D3 receptor (Homo sapiens) (UniProt P11473). Put plainly: qHTS assay to identify small molecule antagonists of the vitamin D receptor (VDR) signaling pathway (AID 743223; active means well fitted inhibition curve with a large enough effect in the signal ratio in the repeat runs, not every such curve was filed as active; the % refers to the signal ratio; further: on the % scale 0 is the no-effect control and ±100 the full control effect). The method, boiled down: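 Beta-lactamase reporter read-out: FRET substrate fluorescence after 2 h at room temperature, following 16 h exposure of VDR-bla cells to test compound plus 3 nM (final) 1alpha,25-dihydroxyvitamin D3 agonist at 37C.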
Chain of Vitamin D3 receptor (Homo sapiens) (P11473 whole entry, looked up): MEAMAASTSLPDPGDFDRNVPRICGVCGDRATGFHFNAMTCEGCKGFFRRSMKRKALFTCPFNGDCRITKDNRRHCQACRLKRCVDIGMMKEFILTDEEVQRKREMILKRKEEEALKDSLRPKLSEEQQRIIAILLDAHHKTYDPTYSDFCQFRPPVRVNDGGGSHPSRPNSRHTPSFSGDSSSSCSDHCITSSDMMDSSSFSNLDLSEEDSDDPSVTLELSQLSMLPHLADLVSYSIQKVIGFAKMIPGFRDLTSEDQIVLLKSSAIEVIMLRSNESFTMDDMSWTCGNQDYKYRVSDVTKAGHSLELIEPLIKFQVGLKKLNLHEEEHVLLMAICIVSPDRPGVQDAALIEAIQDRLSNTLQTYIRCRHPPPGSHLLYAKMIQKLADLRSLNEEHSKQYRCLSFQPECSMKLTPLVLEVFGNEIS

Chain of Peroxisome proliferator-activated receptor delta (Homo sapiens) (Q03181 whole entry, looked up): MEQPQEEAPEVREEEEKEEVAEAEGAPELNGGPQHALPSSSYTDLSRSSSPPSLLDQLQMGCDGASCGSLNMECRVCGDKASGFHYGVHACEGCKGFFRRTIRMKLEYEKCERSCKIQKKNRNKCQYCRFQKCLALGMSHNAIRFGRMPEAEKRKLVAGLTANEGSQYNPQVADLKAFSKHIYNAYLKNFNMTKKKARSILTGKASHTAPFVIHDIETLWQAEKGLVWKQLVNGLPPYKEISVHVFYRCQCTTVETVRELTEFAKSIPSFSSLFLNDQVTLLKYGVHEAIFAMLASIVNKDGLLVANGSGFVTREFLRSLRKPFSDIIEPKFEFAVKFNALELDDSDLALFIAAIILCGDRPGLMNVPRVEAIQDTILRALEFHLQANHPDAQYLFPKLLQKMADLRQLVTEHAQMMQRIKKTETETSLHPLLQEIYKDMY

Turning to `CCOC(=O)[C@H](O)[C@@H](O)C(=O)OCC`, the Potency entry in assay [1], in [2], in assay [3], in assay [4], in assay [5] and in assay [6] was “inactive” in each case.
Consider `Nc1cc([N+](=O)[O-])cc(Cl)c1O`, for which the Potency entry in [1], in [2], in assay [3], in [4], in [5] and in [6] was “inactive” each time.
In the case of `ClC(c1ccccc1)(c1ccccc1)c1ccccc1`, the Potency entry in assay [1], in [2], in [3], in [7], in assay [5] and in [6] was “inactive” each time.
For `COc1cc(C(C)C)ccc1C`, the activity, negative = cytotoxicity in [1] is -0.985% [at 19 µM]. For the same compound, in [2], the viability change, negative = cytotoxic was 8.58% [at 15.8 µM]. The activation in assay [4] was -1.52% [at 15.8 µM]. Moreover, the figures for the activity change, negative = cytotoxicity in assay [7] and in [5] were 10.4% [at 15.8 µM] and -0.431% [at 19 µM], respectively. For the same compound, the activity, negative = inhibition in [6] was 191% [at 19 µM].
For `CC(=O)CC(N)=O`, the Potency result in assay [1], in assay [2], in [3], in assay [4], in assay [5] and in assay [6] was “inactive” each time.
For the compound `CC(C)(C)C1=CC(=O)C(C(C)(C)C)=CC1=O`, the Potency result in assay [1], in assay [2], in assay [3] and in assay [5] was “inactive” in each case.
Turning to `CC(C)=NNC(N)=S`, the Potency result in [1], in [2] and in assay [5] was “inactive” each time.
Take `CC(C)c1ccc2sc3ccccc3c(=O)c2c1`: the Potency entry in assay [8], in [9], in assay [10], in [11], in [1] and in [2] was “inactive” throughout. In assay [3], the Potency result is “inactive”.
In the case of `CC(=O)Nc1ccc(N=Nc2cc(C)ccc2O)cc1`, the Potency entry in [1], in assay [2], in assay [5] and in assay [6] was “inactive” throughout.
As to `O=C1OC2(c3ccccc31)c1ccc(O)c(Br)c1Oc1c2ccc(O)c1Br`, the Potency entry in assay [1], in assay [2], in [7], in assay [5] and in assay [6] was “inactive” each time.
Regarding `CC(C)(c1ccc(Oc2ccc(N)cc2)cc1)c1ccc(Oc2ccc(N)cc2)cc1`, the Potency in [1] is 61.1 µM (active). Besides, the Potency result in assay [2], in assay [7], in [5] and in assay [6] was “inactive” throughout.
Regarding `C/C=C/C(=O)OCC(C)C`, the Potency entry in assay [1], in assay [2], in [5] and in assay [6] was “inactive” in each case. The Potency in assay [3] was 54.9 µM (active).
For the compound `CN1CCN(CCCN2c3ccccc3Sc3ccc(Cl)cc32)CC1`, the Potency in [12] is 26.6 µM (active); in assay [14], 26.6 µM (active); in [9], 26.6 µM (active); in [10], 23.7 µM (active); in assay [7] it was 9.52 µM (active); in assay [6], 26.6 µM (active). The call in assay [13] and in assay [15] was inactive. Also, the Potency result in assay [1], in [2] and in assay [5] was “inactive” in each case.
`[Cl][Dy]([Cl])[Cl]`: the Potency result in [1], in [2], in assay [7] and in [5] was “inactive” each time.
`CN(C[C@@H](CC[N+]12CCC(C3CCCCC3)(CC1)CC2)c1ccc(Cl)c(Cl)c1)C(=O)c1cc(C(F)(F)F)cc(C(F)(F)F)c1`: the Potency was 17.4 µM (active) in assay [12]; 24.5 µM (active) in assay [14]; 54.9 µM (active) in [9]; 27.5 µM (active) in [10]; 17.4 µM (active) in assay [16]; 27.5 µM (active) in assay [11]. Also, the Potency in [1] was 48.6 µM (active); in assay [2] it was 43.6 µM (active); in assay [7], 17.4 µM (active); in assay [5] it was 54.5 µM (active).
On to `CCSCC`, for which the Potency entry in assay [8], in assay [9], in assay [10], in assay [11], in assay [1] and in assay [2] was “inactive” in each case. The Potency result in assay [3] and in [5] was “inactive” throughout.
For the compound `O=C1OC(=O)c2cc(-c3ccc4c(c3)C(=O)OC4=O)ccc21`, the Potency in [14] was 54.9 µM (active); in assay [16], 38.9 µM (active). Besides, the Potency entry in assay [10], in assay [17], in assay [11], in assay [1], in assay [2] and in assay [7] was “inactive” throughout. In addition, the Potency result in assay [5] and in [6] was “inactive” in each case. The compound was classed as inactive in assay [15].

Source of the values: PubChem BioAssay (Tox21).
